Hits are enriched below; roughly 3% of the tested compounds scored in any of these assays.
Mcl1-Bid inh: Mcl-1/Bid binding inhibitors, primary screen, biochemical, TR-FRET, 1536-well; Induced myeloid leukemia cell differentiation protein Mcl-1 (Homo sapiens), Q07820; TR-FRET Mcl-1/Bid-Dy647 peptide binding; inhibition, % at 21.7 µM; 220,000 compounds, 0.97% hits;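 active means compounds that cut the binding signal by more than half at the single screening dose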;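 further: His-tagged Mcl-1 with europium anti-His antibody binding Bid BH3 peptide; 0% = Mcl-1 plus peptide wells and 100% = peptide-only wells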
Target sequence (Q07820 whole entry, looked up): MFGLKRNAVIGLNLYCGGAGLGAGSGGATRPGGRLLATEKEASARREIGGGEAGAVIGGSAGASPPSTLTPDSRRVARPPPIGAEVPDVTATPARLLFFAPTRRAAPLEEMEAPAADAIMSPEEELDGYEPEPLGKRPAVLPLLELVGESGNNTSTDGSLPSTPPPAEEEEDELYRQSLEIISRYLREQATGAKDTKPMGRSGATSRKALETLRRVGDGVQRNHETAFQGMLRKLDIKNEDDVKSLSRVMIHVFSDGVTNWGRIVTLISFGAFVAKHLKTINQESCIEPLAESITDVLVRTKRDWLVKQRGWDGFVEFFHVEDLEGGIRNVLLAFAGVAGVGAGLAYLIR
14-3-3 Bad PPI: inhibitors of 14-3-3 zeta/Bad binding, primary screen, biochemical, TR-FRET, bovine 14-3-3 zeta; 14-3-3 protein zeta/delta (Bos taurus), P63103; TR-FRET 14-3-3zeta/Dy647-pBad peptide displacement, 1 h; inhibition, % at 21.7 µM; 220,000 compounds, 0.71% hits; AID 781, 2007;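 active means inhibition above about 70%, limit read from the data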;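 further: 0% = full 14-3-3 plus peptide FRET controls and 100% = background without 14-3-3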
Mcl1-Noxa inh: Mcl-1/Noxa binding inhibitors, primary screen, biochemical, TR-FRET, 1536-well; TR-FRET Mcl-1/Noxa peptide binding, 2 h; Induced myeloid leukemia cell differentiation protein Mcl-1 (Homo sapiens), Q07820; 220,000 compounds, 1.5% hits; inhibition, % at 21.7 µM;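 active means compounds that cut the protein-peptide binding signal by more than 50% relative to plate controls in a single-dose test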;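 further: His-tagged Mcl-1 with rhodamine Noxa BH3 peptide and terbium anti-His antibody; 0% = Mcl-1 plus Noxa peptide wells and 100% = peptide-only wells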
Bim-Mcl-1: inhibitors of Bim peptide binding to Mcl-1, primary screen, biochemical, bead-based flow cytometry, multiplex. Bim peptide-Mcl-1 binding. inhibition, % at 10 µM. 190,000 compounds, 0.1% hits; in the data active means inhibition above about 40%;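 further: 0% = no compound tracer wells and 100% = peptide blocker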
Arbovirus anti: antivirals against arbovirus infection, primary screen, cell-based, full library, 10K replicate subset | arbovirus infection cell-based antiviral screen | inhibition, % at 10 µM | 200,000 compounds, 0.37% hits | AID 1251, 2008; in the data active means inhibition above about 30%
* hit, by the source's call; / = no result shown; [ ] = remark or other dose.

SMILES	Mcl1-Bid inh	14-3-3 Bad PPI	Mcl1-Noxa inh	Bim-Mcl-1	Arbovirus anti
CC1=CC(C)(C)Nc2ccccc21	27.8	47.6	67.4*	-1.0	-1.4
Cc1cc(C)c2c(=O)n(CC(=O)N3CCC(Cc4ccccc4)CC3)sc2n1	-23.5	-9.6	58.6*	-8.0	-6.3
Cc1ccc(C)c(NC(=S)N(CCN(C)C)C(C)c2ccccn2)c1 (centres undefined)	-33.5	0.1	8.8	0.0	5.7
Cc1cc2ncn(CC3CC3(Cl)Cl)c2cc1C (centres undefined)	-14.6	0.6	-1.6	0.0	-13.4
CN(C)S(=O)(=O)c1cccc(NC(=S)N/N=C/c2ccc(O)c(O)c2O)c1	-99.0	44.6	107.7*	/	/
CCCN(C(=O)COc1ccc(Cl)cc1Cl)c1c(N)n(Cc2ccccc2)c(=O)[nH]c1=O	-30.6	-2.0	13.2	0.0	-4.8
CCCOc1ccc(-c2c(C(=O)N/N=C/c3ccc(OCC)cc3)nnn2-c2nonc2N)cc1	-22.1	-5.6	-1.1	-5.0	-12.7
CCCc1nnc(NC(=O)c2cn(CC)c3cc(N4CCN(C)CC4)c(F)cc3c2=O)s1	-23.5	-7.9	7.1	/	/
COC1=C(OC)C(=O)C(CCCCCCCCCCO)=C(C)C1=O	-9.2	-3.2	54.7*	-2.0	-22.1
CCOC(=O)c1c(O)c2c(n(Cc3ccco3)c1=O)CCCC2	-34.9	-11.6	-6.3	0.0	30.8*
O=C(CN1CCN(C(=O)c2cccc(F)c2)CC1)NC1CCCCC1	21.4	74.5*	5.2	-1.0	-5.3
Cc1ccc(-c2nc3ccccc3[nH]2)cc1NC(=O)c1ccc2c(c1)OCO2	-0.7	-4.3	22.1	-3.0	-6.2
CCOc1ccc(/C=N/NC(=O)c2cc(-c3cccn3C)n[nH]2)cc1	-63.5	-2.5	9.1	-4.0	1.1
Cc1cc(C(F)(F)F)n(-c2nc(C(=O)NNS(=O)(=O)c3ccccc3[N+](=O)[O-])cs2)n1	-37.1	-2.6	20.2	0.0	-10.3
CCn1c(C)cc(/C=C2/NC(=O)N(CC(=O)Nc3cccc(C)c3)C2=O)c1C	85.4*	37.5	54.3*	-4.0	-11.3
Cc1ccc(C(C)C)c(OCc2nn(CC(=O)c3ccc(OC(F)F)cc3)c3[n+]2CCCCC3)c1	11.1	4.2	8.6	-1.0	-32.7
O=C(CNC(=O)c1ccc(N2C(=O)c3ccccc3C2=O)cc1)OCC(=O)c1ccc(Cl)cc1	6.6	-4.8	-11.3	-5.0	13.3
c1coc(-c2nn3c(-c4ccco4)nnc3s2)c1	-12.4	-3.1	25.6	-2.0	-3.0
N#C/C(=C\c1cn[nH]c1-c1ccc(Cl)cc1)C(=O)NCc1ccccc1	-17.0	-2.9	10.1	0.0	36.8*
Nc1cc(-c2ccc(Cl)cc2)nn1-c1ccccc1	-16.0	-8.3	27.0	-5.0	-6.0
CCCOc1ccc(CNCCCOCC)cc1OC	18.6	7.4	27.6	0.0	-1.1
CNC(=O)NC(=O)COC(=O)c1ccccc1OCc1ccccc1	-12.8	-5.7	54.5*	-2.0	10.8
COc1cc(/C=N/NC(N)=O)cc([N+](=O)[O-])c1O	-11.1	12.4	52.2*	5.0	-1.6
COC(=O)C/C=C/[C@@H](C)[C@@H](/C=N/OCC[C@@H]1C=C[C@H](OC(C)=O)[C@@H](COC(C)=O)O1)NS(=O)(=O)c1ccc(C)cc1	-3.0	-3.2	5.6	-2.0	8.3
Cc1ccc(-n2sc3ccccc3c2=O)cc1S(=O)(=O)N1CCCCC1	-11.7	50.1	53.5*	-1.0	7.4
SMILES	Mcl1-Bid inh	14-3-3 Bad PPI	Mcl1-Noxa inh	Bim-Mcl-1	Arbovirus anti
O=c1c2ccccc2nc(/C=C/c2ccccc2)n1CCc1ccccc1	12.2	0.5	5.2	-4.0	-2.2
CC(C)(C)C1=CC=C(C(C)(C)C)C(=O)C1=O	16.7	9.4	88.8*	/	/
CN(C)c1oc(-c2ccc(Cl)cc2)nc1S(=O)(=O)c1ccccc1	-47.8	-10.3	21.0	-2.0	-7.9
CCN(CC)c1ccc(/C=N/Nc2cccc(C)c2)c(O)c1	78.6*	2.3	39.6	17.0	-36.6
COc1ccc(N(CC(=O)NCc2ccccc2)C(=O)Cn2nnc(-c3ccccc3F)n2)cc1OC	-2.9	-2.3	-20.3	-2.0	1.7
Cn1c(N)c(C(=O)COC(=O)c2cc(-c3ccco3)nc3ccccc23)c(=O)n(Cc2ccccc2)c1=O	15.0	1.4	106.4*	-2.0	15.3
O=C1c2ccccc2C(=O)N1/N=C/c1ccc(O)c(O)c1	-65.8	-4.9	71.6*	-2.0	-2.3

Source: PubChem
